Measured values as given in PubChem BioAssay AID2642 (Johns Hopkins Ion Channel Center, 2010).
The whole screen tested about 310,000 compounds, of which about 3,900 (1.3%) were called active.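 The calls were made as follows: active = compounds whose thallium flux B-score, printed positive for inhibition, exceeds three library SD while starting fluorescence stays within three; inactive = the rest.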 This excerpt belongs to a sample that is enriched for actives.

biological target: Potassium voltage-gated channel subfamily KQT member 1 (Homo sapiens) (UniProt P51787); assay: KCNQ1 potassium current blockers – cell-based, thallium flux, high-throughput, primary screen (AID 2642); settings: CHO-K1 KCNQ1, FluxOR thallium flux fluorescence, at 10 µM; stronger effect = higher value;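 also: channel opened by potassium depolarization with thallium stimulus after 20 min compound exposure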
Sequence (P51787 whole entry, looked up): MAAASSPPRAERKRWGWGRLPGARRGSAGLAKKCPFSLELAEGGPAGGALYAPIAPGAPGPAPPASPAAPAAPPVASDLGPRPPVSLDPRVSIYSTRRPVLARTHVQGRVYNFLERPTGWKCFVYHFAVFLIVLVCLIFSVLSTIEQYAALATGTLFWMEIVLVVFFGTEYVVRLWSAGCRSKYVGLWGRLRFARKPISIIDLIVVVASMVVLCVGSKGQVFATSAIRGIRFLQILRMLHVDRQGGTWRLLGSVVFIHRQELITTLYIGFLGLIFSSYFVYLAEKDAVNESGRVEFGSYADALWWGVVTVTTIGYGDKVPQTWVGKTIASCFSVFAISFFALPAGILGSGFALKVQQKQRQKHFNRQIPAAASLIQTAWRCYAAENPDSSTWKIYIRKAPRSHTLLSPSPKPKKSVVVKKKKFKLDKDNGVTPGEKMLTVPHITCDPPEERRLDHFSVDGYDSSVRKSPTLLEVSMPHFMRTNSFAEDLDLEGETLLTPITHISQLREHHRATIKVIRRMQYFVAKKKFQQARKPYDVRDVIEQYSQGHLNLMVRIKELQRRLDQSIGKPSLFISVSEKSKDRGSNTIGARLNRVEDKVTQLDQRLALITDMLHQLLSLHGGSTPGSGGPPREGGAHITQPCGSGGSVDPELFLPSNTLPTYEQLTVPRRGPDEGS

Row | SMILES | B-score
1 | CC(NC(=O)Cn1cc(C(F)(F)F)cc(Cl)c1=O)c1ccccc1 (stereo not drawn) | inactive
2 | S=C(NN=C1CCN(Cc2ccccc2)CC1)NC1CCCCC1 | inactive
3 | COc1ccccc1CNC(=O)C1Cc2ccccc2C(=O)O1 (stereo not drawn) | inactive
4 | FC(F)(F)c1cccc(NC(=S)Nc2cccc(Cl)c2)c1 | 18 (active)
5 | COc1ccc(NC(=O)C(CC(C)C)NC(=O)C2CCC(C)CC2)cc1 (stereo not drawn) | inactive
6 | O=[N+]([O-])c1cc(Br)c(O)c(/C=N/Nc2nc3ccccc3s2)c1 | 12 (active)
7 | CCOC(=O)N1CCN(C(=O)C2CCN(Cc3ccc(OC)cc3OC)CC2)CC1 | inactive
8 | Cc1c(Cl)cccc1NC(=O)NCCCN1CCCC1=O | inactive
9 | S=C(NCCc1ccccc1)NCC1CCCO1 (stereo not drawn) | inactive
10 | CC(C)=CCc1c(O)c(CC=C(C)C)c2occ(-c3ccc(O)cc3)c(=O)c2c1O | 11 (active)
11 | CCOc1ccc(C(CCc2ccccc2)NC(=O)c2ccc(OC)c(OC)c2)cc1OCC (stereo not drawn) | inactive
12 | COCOc1cc(O)c(C(=O)/C=C/c2ccc(OCOC)c(OCOC)c2)c(OCOC)c1 | inactive
13 | N#Cc1c(Cl)nc(-c2cccnc2)nc1-c1ccccc1 | inactive
14 | Cc1ccc(NS(=O)(=O)c2ccc(C(C)(C)C)cc2)cn1 | inactive
15 | O=C(COC(=O)[C@H](Cc1ccccc1)NC(=O)c1cccs1)Nc1cc(F)ccc1F | 6 (active)
16 | O=C(CN1CCN(c2ccccn2)CC1)Nc1ccc(Br)cc1 | inactive
17 | O=C(NCC(c1ccco1)N1CCc2ccccc21)c1cccc(F)c1 (stereo not drawn) | inactive
18 | COc1ccc(-c2ccc(Nc3ccc(S(=O)(=O)N4CCCC4)cc3)nn2)cc1OC | inactive
19 | c1ccc(-c2nnc(N3CCOCC3)c3ccccc23)cc1 | inactive

Row | SMILES | B-score
20 | Cc1ccccc1OCC(=O)Nc1ccc(S(=O)(=O)N2CCOCC2)cc1 | inactive
21 | Cc1nc2c(C(=O)NCc3cccs3)cnn2c(C)c1Cc1ccc(F)cc1 | inactive
22 | CN(C(=O)c1ccccc1)c1nccnc1C#N | inactive
23 | CCNS(=O)(=O)c1ccc(NC(=O)Nc2cccc(OC)c2)cc1 | inactive
24 | COc1ccc(-c2csc3ncnc(N4CCN(S(=O)(=O)c5cccc(F)c5)CC4)c23)cc1 | 6 (active)
25 | COc1cccc(CN2CCN(Cc3ccc4cccc(F)c4n3)CC2CCO)c1 (stereo not drawn) | inactive
26 | COc1ccccc1N(C)S(=O)(=O)c1ccc(Cl)c(C(=O)Nc2ccncc2)c1 | inactive
27 | CC(C)(O)C#Cc1ncc(C(F)(F)F)cc1Cl | inactive
28 | Cc1nc2ccccc2cc1OCc1ccc(F)cc1 | 11 (active)
29 | Cc1cccc(NC(=O)c2cc([N+](=O)[O-])ccc2N2CCN(C)CC2)c1 | inactive
30 | COC(=O)C[n+]1cccc2ccccc21 | 8 (active)
31 | O=C(c1cc(COc2ccc(F)c(F)c2)on1)N1CCOCC1 | inactive
32 | COc1cccc(N(CC(=O)Nc2cccc(N(C)S(C)(=O)=O)c2)S(C)(=O)=O)c1 | inactive
33 | COc1ccccc1N1CCN(C(=O)c2cc3c(-c4ccc(Cl)cc4)nn(C)c3s2)CC1 | inactive
34 | COC1=CCC2([N+](=O)[O-])CN(CC(=O)O)CC1([N+](=O)[O-])C2 (stereo not drawn) | inactive
35 | OCCC1CN(Cc2cccc(O)c2)CCN1CCc1ccccc1 (stereo not drawn) | inactive
36 | CCCCSCCCNC(=O)C1CCC(CNS(=O)(=O)c2ccc(NC(C)=O)cc2)CC1 (stereo not drawn) | inactive
37 | COC(=O)c1ccccc1NC(=S)NC(=O)c1ccccc1F | inactive
38 | COc1ccc(Cl)cc1NC(=O)C(C)N1CCc2ccccc21 (stereo not drawn) | 7 (active)
